Reference: the supplement of paper PMC4466140

Target: AgAbp1
Assay: SPOT peptide array binding signal intensity (averaged, normalized) (arbitrary units (background-subtracted, floor 0; scale differs between SH3 domains)); higher = stronger binding of the SH3 domain to the peptide
Outline: (§1)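 Four yeast species supplied the SH3 domains, which were expressed as GST fusions in E. coli BL21(DE3) and purified on glutathione Sepharose. Incubation with cellulose membranes carrying synthetic 15-mer peptides, cysteines exchanged for serines, ran overnight at 4°C at 10 μg/ml in TBS-based blocking buffer. Binding signal is reported as normalized, background-subtracted spot intensity averaged over replicates, in arbitrary units not shared between domains.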

Binder	SPOT peptide array binding signal intensity
FPGKKSPRLPHRNKK	2580

Target: AgBbc1
Assay: as above
Outline: as §1

Binder	SPOT peptide array binding signal intensity
FPGKKSPRLPHRNKK	61.9

Target: AgBem1-D1
Assay: as above
Outline: as §1

Binder	SPOT peptide array binding signal intensity
FPGKKSPRLPHRNKK	47.5

Target: AgBzz1-D1
Assay: as above
Outline: as §1

Binder	SPOT peptide array binding signal intensity
FPGKKSPRLPHRNKK	50

Target: AgBzz1-D2
Assay: as above
Outline: as §1

Binder	SPOT peptide array binding signal intensity
FPGKKSPRLPHRNKK	33.5

Target: AgCyk3
Assay: as above
Outline: as §1

Binder	SPOT peptide array binding signal intensity
FPGKKSPRLPHRNKK	≤ 0

Target: AgFus1
Assay: as above
Outline: as §1

Binder	SPOT peptide array binding signal intensity
FPGKKSPRLPHRNKK	6.5

Target: AgHof1
Assay: as above
Outline: as §1

Binder	SPOT peptide array binding signal intensity
FPGKKSPRLPHRNKK	35.8

Target: AgHse1
Assay: as above
Outline: as §1

Binder	SPOT peptide array binding signal intensity
FPGKKSPRLPHRNKK	82.5

Target: AgLsb1
Assay: as above
Outline: as §1

Binder	SPOT peptide array binding signal intensity
FPGKKSPRLPHRNKK	≤ 0

Target: AgLsb4
Assay: as above
Outline: as §1

Binder	SPOT peptide array binding signal intensity
FPGKKSPRLPHRNKK	1270

Target: AgMyo5
Assay: as above
Outline: as §1

Binder	SPOT peptide array binding signal intensity
FPGKKSPRLPHRNKK	≤ 0

Target: AgNbp2
Assay: as above
Outline: as §1

Binder	SPOT peptide array binding signal intensity
FPGKKSPRLPHRNKK	87.2

Target: AgRvs167
Assay: as above
Outline: as §1

Binder	SPOT peptide array binding signal intensity
FPGKKSPRLPHRNKK	12

Target: AgSho1
Assay: as above
Outline: as §1

Binder	SPOT peptide array binding signal intensity
FPGKKSPRLPHRNKK	33

Target: AgSla1-D1-D2
Assay: as above
Outline: as §1

Binder	SPOT peptide array binding signal intensity
FPGKKSPRLPHRNKK	144

Target: AgSla1-D3
Assay: as above
Outline: as §1

Binder	SPOT peptide array binding signal intensity
FPGKKSPRLPHRNKK	13.5

Target: CaAbp1-D1
Assay: as above
Outline: as §1

Binder	SPOT peptide array binding signal intensity
FPGKKSPRLPHRNKK	2250

Target: CaAbp1-D2
Assay: as above
Outline: as §1

Binder	SPOT peptide array binding signal intensity
FPGKKSPRLPHRNKK	2660

Target: CaBbc1
Assay: as above
Outline: as §1

Binder	SPOT peptide array binding signal intensity
FPGKKSPRLPHRNKK	372

Target: CaBem1-D1
Assay: as above
Outline: as §1

Binder	SPOT peptide array binding signal intensity
FPGKKSPRLPHRNKK	49.8

Target: CaBzz1-D1
Assay: as above
Outline: as §1

Binder	SPOT peptide array binding signal intensity
FPGKKSPRLPHRNKK	167

Target: CaBzz1-D2
Assay: as above
Outline: as §1

Binder	SPOT peptide array binding signal intensity
FPGKKSPRLPHRNKK	126

Target: CaCyk3
Assay: as above
Outline: as §1

Binder	SPOT peptide array binding signal intensity
FPGKKSPRLPHRNKK	4.75

Target: CaFus1
Assay: as above
Outline: as §1

Binder	SPOT peptide array binding signal intensity
FPGKKSPRLPHRNKK	232

Target: CaHof1
Assay: as above
Outline: as §1

Binder	SPOT peptide array binding signal intensity
FPGKKSPRLPHRNKK	≤ 0

Target: CaHse1
Assay: as above
Outline: as §1

Binder	SPOT peptide array binding signal intensity
FPGKKSPRLPHRNKK	5.12

Target: CaLsb1
Assay: as above
Outline: as §1

Binder	SPOT peptide array binding signal intensity
FPGKKSPRLPHRNKK	0.25

Target: CaLsb4
Assay: as above
Outline: as §1

Binder	SPOT peptide array binding signal intensity
FPGKKSPRLPHRNKK	4250

Target: CaMyo5
Assay: as above
Outline: as §1

Binder	SPOT peptide array binding signal intensity
FPGKKSPRLPHRNKK	≤ 0

Target: CaNbp2
Assay: as above
Outline: as §1

Binder	SPOT peptide array binding signal intensity
FPGKKSPRLPHRNKK	216

Target: CaRvs167
Assay: as above
Outline: as §1

Binder	SPOT peptide array binding signal intensity
FPGKKSPRLPHRNKK	247

Target: CaRvs167-3
Assay: as above
Outline: as §1

Binder	SPOT peptide array binding signal intensity
FPGKKSPRLPHRNKK	7.25

Target: CaSho1
Assay: as above
Outline: as §1

Binder	SPOT peptide array binding signal intensity
FPGKKSPRLPHRNKK	152

Target: CaSla1-D1-D2
Assay: as above
Outline: as §1

Binder	SPOT peptide array binding signal intensity
FPGKKSPRLPHRNKK	332

Target: CaSla1-D3
Assay: as above
Outline: as §1

Binder	SPOT peptide array binding signal intensity
FPGKKSPRLPHRNKK	≤ 0

Target: ScAbp1
Assay: as above
Outline: as §1

Binder	SPOT peptide array binding signal intensity
FPGKKSPRLPHRNKK	918

Target: ScBbc1
Assay: as above
Outline: as §1

Binder	SPOT peptide array binding signal intensity
FPGKKSPRLPHRNKK	15.5

Target: ScBem1-D1
Assay: as above
Outline: as §1

Binder	SPOT peptide array binding signal intensity
FPGKKSPRLPHRNKK	7

Target: ScBzz1-D1
Assay: as above
Outline: as §1

Binder	SPOT peptide array binding signal intensity
FPGKKSPRLPHRNKK	9.5

Target: ScBzz1-D2
Assay: as above
Outline: as §1

Binder	SPOT peptide array binding signal intensity
FPGKKSPRLPHRNKK	4.25

Target: ScCyk3
Assay: as above
Outline: as §1

Binder	SPOT peptide array binding signal intensity
FPGKKSPRLPHRNKK	12.5

Target: ScFus1
Assay: as above
Outline: as §1

Binder	SPOT peptide array binding signal intensity
FPGKKSPRLPHRNKK	≤ 0

Target: ScHof1
Assay: as above
Outline: as §1

Binder	SPOT peptide array binding signal intensity
FPGKKSPRLPHRNKK	≤ 0

Target: ScHse1
Assay: as above
Outline: as §1

Binder	SPOT peptide array binding signal intensity
FPGKKSPRLPHRNKK	473

Target: ScLsb1
Assay: as above
Outline: as §1

Binder	SPOT peptide array binding signal intensity
FPGKKSPRLPHRNKK	47.1

Target: ScLsb2
Assay: as above
Outline: as §1

Binder	SPOT peptide array binding signal intensity
FPGKKSPRLPHRNKK	0.5

Target: ScLsb3
Assay: as above
Outline: as §1

Binder	SPOT peptide array binding signal intensity
FPGKKSPRLPHRNKK	3120

Target: ScLsb4
Assay: as above
Outline: as §1

Binder	SPOT peptide array binding signal intensity
FPGKKSPRLPHRNKK	1170

Target: ScMyo3
Assay: as above
Outline: as §1

Binder	SPOT peptide array binding signal intensity
FPGKKSPRLPHRNKK	≤ 0

Target: ScMyo5
Assay: as above
Outline: as §1

Binder	SPOT peptide array binding signal intensity
FPGKKSPRLPHRNKK	≤ 0

Target: ScNbp2
Assay: as above
Outline: as §1

Binder	SPOT peptide array binding signal intensity
FPGKKSPRLPHRNKK	186

Target: ScPex13
Assay: as above
Outline: as §1

Binder	SPOT peptide array binding signal intensity
FPGKKSPRLPHRNKK	393

Target: ScRvs167
Assay: as above
Outline: as §1

Binder	SPOT peptide array binding signal intensity
FPGKKSPRLPHRNKK	714

Target: ScSho1
Assay: as above
Outline: as §1

Binder	SPOT peptide array binding signal intensity
FPGKKSPRLPHRNKK	322

Target: ScSla1-D1-D2
Assay: as above
Outline: as §1

Binder	SPOT peptide array binding signal intensity
FPGKKSPRLPHRNKK	570

Target: ScSla1-D3
Assay: as above
Outline: as §1

Binder	SPOT peptide array binding signal intensity
FPGKKSPRLPHRNKK	5.25

Target: SpAbp1-D1
Assay: as above
Outline: as §1

Binder	SPOT peptide array binding signal intensity
FPGKKSPRLPHRNKK	756

Target: SpBbc1
Assay: as above
Outline: as §1

Binder	SPOT peptide array binding signal intensity
FPGKKSPRLPHRNKK	0.875

Target: SpBzz1-D1
Assay: as above
Outline: as §1

Binder	SPOT peptide array binding signal intensity
FPGKKSPRLPHRNKK	208

Target: SpBzz1-D2
Assay: as above
Outline: as §1

Binder	SPOT peptide array binding signal intensity
FPGKKSPRLPHRNKK	0.125

Target: SpCyk3
Assay: as above
Outline: as §1

Binder	SPOT peptide array binding signal intensity
FPGKKSPRLPHRNKK	1.53e-05

Target: SpHof1
Assay: as above
Outline: as §1

Binder	SPOT peptide array binding signal intensity
FPGKKSPRLPHRNKK	15.2

Target: SpHof1-2
Assay: as above
Outline: as §1

Binder	SPOT peptide array binding signal intensity
FPGKKSPRLPHRNKK	19.8

Target: SpHof1-3
Assay: as above
Outline: as §1

Binder	SPOT peptide array binding signal intensity
FPGKKSPRLPHRNKK	270

Target: SpHse1
Assay: as above
Outline: as §1

Binder	SPOT peptide array binding signal intensity
FPGKKSPRLPHRNKK	142

Target: SpLsb1
Assay: as above
Outline: as §1

Binder	SPOT peptide array binding signal intensity
FPGKKSPRLPHRNKK	17.9

Target: SpLsb4
Assay: as above
Outline: as §1

Binder	SPOT peptide array binding signal intensity
FPGKKSPRLPHRNKK	2700

Target: SpMyo1
Assay: as above
Outline: as §1

Binder	SPOT peptide array binding signal intensity
FPGKKSPRLPHRNKK	4.25

Target: SpNbp2
Assay: as above
Outline: as §1

Binder	SPOT peptide array binding signal intensity
FPGKKSPRLPHRNKK	176

Target: SpPex13
Assay: as above
Outline: as §1

Binder	SPOT peptide array binding signal intensity
FPGKKSPRLPHRNKK	6.5

Target: SpRvs167
Assay: as above
Outline: as §1

Binder	SPOT peptide array binding signal intensity
FPGKKSPRLPHRNKK	833

Target: SpSla1-D1-D2
Assay: as above
Outline: as §1

Binder	SPOT peptide array binding signal intensity
FPGKKSPRLPHRNKK	5

Target: SpSla1-D3
Assay: as above
Outline: as §1

Binder	SPOT peptide array binding signal intensity
FPGKKSPRLPHRNKK	13
